Where “and” joins values, the source holds several entries; their conditions need not be identical. Equal entries are not always repeated. Records with an inconclusive call do not appear. Unmarked numbers belong to inactive results. Calls of active or inactive are those of the source. Calls follow the shape of the dose curve; as a rule, active = well fitted inhibition curve with a large enough effect; inconclusive = small, poorly fitted or top-dose-only effect; inactive = flat fitted curve, though single readings scatter.
% is scaled to controls: 0 for no effect and ±100 for the full control effect; potency is read from the fitted curve at half-maximal effect.

In the test the test system is KB-3-1. As to the kind of experiment: Cytotoxic Profiling of Annotated Libraries Using Quantitative High-Throughput Screening (AID 1296008). Also: nearly all actives have a fitted effect of over 60% in size. To be noted: Five cell lines viability, CellTiter-Glo ATP luminescence, 48-72 h; max response: hits give low values. An excerpt:
Cell-based phenotypic screening is a commonly used approach to discover biological pathways, novel drug targets, chemical probes and high-quality hit-to-lead molecules. Many hits identified from high-throughput screening campaign are ruled out through a series of follow-up potency, selectivity/specificity, and cytotoxicity assays. Prioritization of molecules with little or no cytotoxicity for a more in-depth downstream evaluation influence the future direction of projects, so cytotoxicity profiling of the screening libraries at early stage is essential for increasing the likelihood of candidate success. […] For the annotated library, we also examined the primary targets and mechanistic pathways regularly associated with cell death. To our knowledge, this is the first study to use high-throughput screening to profile large libraries for cytotoxicity assessment in both normal and cancer cell lines. In summary, the results generated here constitutes a valuable resource for the scientific community and provides insight on identifying cytotoxic compounds with particular mechanisms of action, and prioritizing compounds with suitable cytotoxicity profile for further evaluation.
A pintool (Kalypsys) was used to transfer 23 nL of compound solution to the 1536-well assay plates. After 48 or 72 hr incubation at 37 degree Celsius, 5% CO2 and 95% humidity, 2.5 uL of CellTiter-Glo (Promega) was dispensed into each well using a dispenser (Aspect Automation, St. Paul, MN) with solenoid valves (Lee Valves, Westbrook CT). Plates were left at room temperature for 10 min before imaging the ATP-coupled luminescence using a ViewLux microplate imager (PerkinElmer, Waltham, MA).
A general note: In ATP-based viability assays light output follows the ATP content of the culture.
On to `c1cnc2cc3c(cc2n1)C1CNCC3C1`, for which the call was inactive; the max response was 3.64% and -1.73%.
Turning to `CC(S)C(=O)NCC(=O)O` (stereo unspecified), the max response is 5.7%.
For the compound `Nc1ccn([C@@H]2O[C@H](CO)[C@@H](O)C2O)c(=O)n1` (stereo partly specified), the compound was called inactive and the max response is 21.2%.
For `Cc1ccc(NC(=O)c2ccc(CN3CCN(C)CC3)cc2)cc1Nc1nccc(-c2cccnc2)n1`, the max response was -0.677% and -9.97% and -10.5%.
Turning to `CC(=O)O[C@H]1C(=O)[C@@]2(C)C([C@H](OC(=O)c3ccccc3)[C@]3(O)C[C@H](OC(=O)[C@H](O)[C@@H](NC(=O)c4ccccc4)c4ccccc4)C(C)=C1C3(C)C)[C@]1(OC(C)=O)CO[C@@H]1C[C@@H]2O` (stereo partly specified), the Potency is 1 nM (active) and 7.2 nM (active).
For the compound `O=C(CS(=O)Cc1ccco1)NCC=CCOc1cc(CN2CCCCC2)ccn1` (stereo unspecified), the max response is 2.68%.
As to `CCN(CC)CCOc1ccc(Nc2ncc3cc(-c4c(Cl)cccc4Cl)c(=O)n(C)c3n2)cc1`, the Potency was 296 nM (active).
For `Cc1ncc([N+](=O)[O-])n1CC(C)O` (stereo unspecified), the max response was 2.22% and 6.66%.
As to `Cc1cc(=O)oc2cc(O)ccc12`, the max response is 2.35% and 1.97%.
Turning to `C[C@]12CCC(=O)C=C1CC[C@@H]1[C@H]2[C@@H](O)C[C@@]2(C)[C@H]1CC[C@]2(O)C(=O)CO`, the max response was 33.4%.
As for `Oc1ccc2ccccc2c1SSc1c(O)ccc2ccccc12`, the max response was 9.23%.
Turning to `Cc1nc(Nc2ncc(C(=O)Nc3c(C)cccc3Cl)s2)cc(N2CCN(CCO)CC2)n1`, the max response was -28.1%.
For `Cc1nccn1CC1CCc2c(c3ccccc3n2C)C1=O` (stereo unspecified), the call was inactive; the max response is -3.61% and -19.2%.
Turning to `CCCS(=O)c1ccc2nc(NC(=O)OC)[nH]c2c1` (stereo unspecified), the Potency is 20600 nM (active).
On to `N=C(N=C(N)N)N1CCOCC1`, for which the max response is -9.57% and 4.72%.
Still for that read-out and setting: the same measure for `Nc1ccc(S(N)(=O)=O)cc1`: 4.1% and 2.9%.
Regarding `CC(C)[C@H](N)C(=O)OCCOCn1cnc2c(=O)[nH]c(N)nc21`, the max response was 10.2% and the outcome was inactive.
With `O=C1CCc2ccc(OCCCCN3CCN(c4cccc(Cl)c4Cl)CC3)cc2N1`, the max response is -20.7%.
Same read-out and setting: the same measure for `O=c1oc2cc(O)ccc2s1`: -11.2% and -4.56%; for `COc1cc2c(cc1OC)C1CC(=O)C(CC(C)C)CN1CC2` (stereo unspecified): -0.991%.
Take `CC(C)c1ccc2oc3nc(N)c(C(=O)O)cc3c(=O)c2c1`: the max response was -4.86% and the result was inactive.
Take `CC(C)(S)[C@@H](N)C(=O)O`: the max response was 2.35% and 8.6%.
On the same count and under the same terms, the same measure for `CCCCCCCCCCCCCCCCCCCCCCO`: -15.7% and 8.97%.
Take `C=CCc1cc(OC)c(O)c(C(=O)NCCO)c1`: the max response is 8.32% and 9.16%.
On to `O=C(OC1C[C@H]2CC[C@@H](C1)[N+]21CCCC1)C(O)(c1ccccc1)c1ccccc1` (stereo partly specified), for which the max response is 8.48% and 5.72%.
Same read-out and setting: the figure for `Nc1nc(OCc2ccccc2)c2[nH]cnc2n1` is 5.98%.
Take `CCC(C)(Oc1ccc(C2(c3ccc(OC(C)(CC)C(=O)O)cc3)CCCCC2)cc1)C(=O)O` (stereo unspecified): the result was inactive; the max response is -0.0453% and 5.37%.
For the compound `CN(C)C(=O)[C@H](O)[C@H](Cc1ccccc1)NC(=O)c1cc2cc(Cl)ccc2[nH]1`, the max response was -0.73% and the call was inactive.
With `COC(=O)C1=C(C)NC(C)=C(C(=O)OCCCN2CCC(c3ccccc3)(c3ccccc3)CC2)C1c1cccc([N+](=O)[O-])c1` (stereo unspecified), the max response was 0.505%.
On the same count and under the same terms, the figure for `O=C(O)c1cn(-c2ccc(F)cc2)c2cc(N3CCNCC3)c(F)cc2c1=O` is 14.5% and 6.97%; for `Cc1c(OCC(F)(F)F)ccnc1CS(=O)c1nc2ccccc2[nH]1` (stereo unspecified) it is -13.1% and -5.17%.
On to `CCC[C@@H]1C[C@@H](C(=O)N[C@@H]([C@H]2O[C@H](SC)[C@H](O)[C@@H](O)[C@H]2O)[C@@H](C)O)N(C)C1`, for which the max response is -5.54%.
Consider `CCOc1cc(CC(=O)N[C@@H](CC(C)C)c2ccccc2N2CCCCC2)ccc1C(=O)O`, for which the compound was classed as inactive and the max response was 4.6%.

Values taken from PubChem BioAssay (NCATS).
